{"source": "PubChem BioAssay AID1979", "about": "(Broad Institute, 2009)", "note": "The whole screen tested about 300,000 compounds, of which about 1,700 (0.57%) were called active. About 2% were inconclusive and are not listed. The sample as a whole holds a higher share of actives than the screen did. A number with no mark means an inactive call.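 Rule for the calls: active = growth inhibition above about 58% in most replicates (limit read from the data, passing the limit was not always enough); inconclusive = exactly half the replicates above a set limit; inactive = most replicates below a set limit.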"}
{"assay": "C. albicans growth inhibition with fluconazole, primary screen, CaCi-2 strain, Alamar Blue fluorescence (AID 1979);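 note: all wells also contain fluconazole at 8 µg/ml as a sub-toxic cotreatment; 0% = median of DMSO wells and 100% = median of geldanamycin control wells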", "details": "C. albicans CaCi-2 (fluconazole-resistant clinical isolate) + fluconazole, 48 h, stronger effect = higher value, concentration not given here"}
{"smiles": "O=C(N/N=C/c1ccc2c(c1)OCO2)c1ccc(Cn2cc([N+](=O)[O-])cn2)o1", "growth inhibition": "-1.68%"}
{"smiles": "CC(C)Oc1ccc(S(=O)(=O)N2CCOCC2)cc1NC(=O)C1CSC2(C)CCC(=O)N12", "note": "(configuration not stated)", "growth inhibition": "-0.702%"}
{"smiles": "Cc1nn(-c2ccccc2)c(C)c1NC(=O)COC(=O)c1cc(Cl)ccc1O", "growth inhibition": "-3.39%"}
{"smiles": "Cc1nnc(N/N=C/c2cccs2)[nH]c1=O", "growth inhibition": "-0.996%"}
{"smiles": "O=C(NN1C(=O)C2C(C1=O)C1C=CC2C12CC2)c1ccccc1Cl", "note": "(configuration not stated)", "growth inhibition": "3.48%"}
{"smiles": "O=C(N/N=C/c1cc([N+](=O)[O-])ccc1O)/C(=C\\c1cccs1)NC(=O)c1ccccc1", "growth inhibition": "116% (active)"}
{"smiles": "CC1CCCN(S(=O)(=O)c2ccc(C(=O)Nc3nnc(-c4ccncc4)o3)cc2)C1", "note": "(configuration not stated)", "growth inhibition": "18.1%"}
{"smiles": "Oc1c(CN2CCN(c3ccc(F)cc3)CC2)cc(Cl)c2cccnc12", "growth inhibition": "112% (active)"}
{"smiles": "COc1ccc(C(=O)NCCCN2CCOCC2)cc1Br", "growth inhibition": "-0.331%"}
{"smiles": "O=C1c2ccccc2NC(c2ccc(-c3cccc(Cl)c3)o2)N1O", "note": "(configuration not stated)", "growth inhibition": "96.8% (active)"}
{"smiles": "O=C(OCCN1C(=O)c2ccccc2C1=O)Oc1ccccc1", "growth inhibition": "4.11%"}
{"smiles": "S=c1[nH]nc(-c2cccs2)n1/N=C/c1cccs1", "growth inhibition": "78.7% (active)"}
{"smiles": "O=C(OCCOCn1cc(Br)c(=O)[nH]c1=O)c1ccccc1", "growth inhibition": "-9.14%"}
{"smiles": "Nc1cc(N)nc(SCc2ccc(Cl)cc2)n1", "growth inhibition": "12.7%"}
{"smiles": "Cc1ccc(C)c(NC(=O)COC(=O)Cn2c(C)csc2=O)c1", "growth inhibition": "-4.71%"}
{"smiles": "C=CCOc1ccc(/C=C/C(=O)OC(C)C(=O)Nc2ccc(NC(C)=O)cc2)cc1", "note": "(configuration not stated)", "growth inhibition": "-2.89%"}
{"smiles": "CCOC(=O)c1c(C)[nH]c(C(=O)OCC(=O)N2CCCC2=O)c1C", "growth inhibition": "-3.16%"}
{"smiles": "COc1cccc(C(=O)NNC(=O)c2cccc(F)c2)c1", "growth inhibition": "-10.7%"}
{"smiles": "CCCCN(C(=O)CSCC(=O)Nc1ccc(OC)cc1)c1c(N)n(CCC)c(=O)[nH]c1=O", "growth inhibition": "-2.57%"}
{"smiles": "O=C(Nc1cc(Cl)ccc1N1CCOCC1)c1ccc(N2CCCC2=O)cc1", "growth inhibition": "4%"}
{"smiles": "NC(N)=N/N=C/c1ccc(OCc2ccc(Cl)cc2Cl)cc1", "growth inhibition": "123% (active)"}
{"smiles": "CCN(CC)CCCN=Cc1c(O)n(-c2ccc(C)cc2)c(=O)c2ccccc12", "growth inhibition": "-8.89%"}
{"smiles": "Cc1ccc(N(C(=O)CNC(=O)c2ccco2)C(C(=O)NC2CCCC2)c2ccncc2)cc1", "note": "(configuration not stated)", "growth inhibition": "-17%"}
{"smiles": "CC(CN1CCC(n2nccc2NC(=O)C2CCCC2)CC1)c1ccccc1", "note": "(configuration not stated)", "growth inhibition": "-5.12%"}
{"smiles": "Cc1csc(SCC(=O)Nc2sccc2C#N)n1", "growth inhibition": "4.45%"}
{"smiles": "Cc1ccc(CCN2CC(C(=O)NCCc3ccccc3)CC2=O)cc1", "note": "(configuration not stated)", "growth inhibition": "-6.78%"}
{"smiles": "Nc1nonc1-n1nnc(C(=O)N/N=C/c2ccccc2O)c1CN1CCCC1", "growth inhibition": "-25.8%"}
{"smiles": "COc1ccc(N/N=C2/CCCCC2=O)cc1", "growth inhibition": "-21.7%"}
{"smiles": "Cc1cccnc1NC(=O)c1cccc(S(=O)(=O)N2CCN(c3ccc(F)cc3)CC2)c1", "growth inhibition": "-15.4%"}
{"smiles": "O=C(NNC(=S)NCc1ccco1)C(c1ccccc1)c1ccccc1", "growth inhibition": "15.6%"}
{"smiles": "CCOc1ccc(NC(=O)c2ccc(NC(=O)CN3C(=O)C(=O)N(CC(C)C)C3=O)cc2)cc1", "growth inhibition": "-2.68%"}
{"smiles": "Cc1ccc(N/N=C2\\COC(C)(C)CC2=O)cc1", "growth inhibition": "101% (active)"}
{"smiles": "O=C(NCCN1CCOCC1)c1cc(-c2cccs2)nc2ccccc12", "growth inhibition": "-3.11%"}
{"smiles": "CCC(C)N(C(=O)COC(=O)c1nc(Cl)ccc1Cl)C1CCS(=O)(=O)C1", "note": "(configuration not stated)", "growth inhibition": "-0.955%"}
{"smiles": "Cc1sc2ncnc(N3CCC(C(=O)NNC(=O)c4ccc(F)cc4)CC3)c2c1C", "growth inhibition": "11%"}
{"smiles": "CCCCC(=O)NNC(=S)NC(=O)C(c1ccccc1)c1ccccc1", "growth inhibition": "107% (active)"}
{"smiles": "Cc1cc(Nc2ccc(C(=O)N3CCCCC3)cc2)c2cccc(C)c2n1", "growth inhibition": "2.84%"}
{"smiles": "COc1cc2cc(C(=O)N/N=C/c3cccc(OC)c3OC)[nH]c2cc1OC", "growth inhibition": "0.698%"}
{"smiles": "O=C(NCCC1CCCCN1S(=O)(=O)c1cccs1)C(=O)Nc1ccc(F)cc1F", "note": "(configuration not stated)", "growth inhibition": "7.39%"}
{"smiles": "CSCc1nnc(NC(=O)c2ccc(S(=O)(=O)N3CCCCC3C)cc2)o1", "note": "(configuration not stated)", "growth inhibition": "8.82%"}
{"smiles": "COc1ccc(OC)c(NC(=O)CSc2nc(-c3ccccc3)cc(=O)[nH]2)c1", "growth inhibition": "55%"}
{"smiles": "Oc1ccc(N=Nc2nccs2)c(O)c1", "growth inhibition": "85.9% (active)"}
{"smiles": "O=S(=O)(/N=C(/Nc1ccccc1)c1ccccc1)c1cccs1", "growth inhibition": "-39.8%"}
{"smiles": "Cc1cccc(NC(=O)CSC(N)=O)c1C", "growth inhibition": "91.9% (active)"}
{"smiles": "CC1CCCCN1S(=O)(=O)CCNC(=O)c1ccccc1", "note": "(configuration not stated)", "growth inhibition": "0.685%"}
{"smiles": "CC(=O)Nc1ccc(Nc2c3ccccc3nc3ccccc23)cc1", "growth inhibition": "111% (active)"}
{"smiles": "O=[N+]([O-])c1ccc(O)c(/C=N/Nc2ccccc2[N+](=O)[O-])c1", "growth inhibition": "-1.45%"}
{"smiles": "CN(CC(=O)Nc1cccc(F)c1)C(=O)C1CC(=O)N(CCc2ccccc2)C1", "note": "(configuration not stated)", "growth inhibition": "-9.09%"}
{"smiles": "COc1ccc(C(=O)NC(=S)NNC(=O)CCc2ccccc2)cc1", "growth inhibition": "114% (active)"}
{"smiles": "O=C(NC(Cc1ccccc1)C(=O)N1CCCC(C(F)(F)F)C1)c1ccccc1", "note": "(configuration not stated)", "growth inhibition": "1.33%"}
{"smiles": "C/C(=N\\NC(=O)CC(C)C)c1c(C(F)(F)F)[nH]n(-c2nc3ccccc3s2)c1=O", "growth inhibition": "8.15%"}
{"smiles": "Cc1cc(Cl)ccc1NNC(=O)c1snnc1C", "growth inhibition": "85.6% (active)"}
{"smiles": "CSCCC(NS(=O)(=O)c1ccc(C)cc1)C(=O)NCCc1c[nH]c2ccccc12", "note": "(configuration not stated)", "growth inhibition": "-6.21%"}
{"smiles": "Cc1ccc(C(=O)NNC(=O)C(C)Oc2ccc3ccccc3c2)o1", "note": "(configuration not stated)", "growth inhibition": "-0.807%"}
{"smiles": "CC1=NNC(=O)C1Cc1c(Cl)cccc1Cl", "note": "(configuration not stated)", "growth inhibition": "-0.631%"}
{"smiles": "O=C(N/N=C/c1ccc(O)cc1)/C(=C/c1ccc([N+](=O)[O-])cc1)NC(=O)c1ccccc1", "growth inhibition": "1.1%"}
{"smiles": "Cc1ccc(NS(=O)(=O)c2ccc(N/N=C/c3ccccc3OCC(=O)O)c([N+](=O)[O-])c2)c(C)c1", "growth inhibition": "-7.09%"}
